Records with an inconclusive call do not appear. Calls of active or inactive are those of the source. Rule for the calls, unless noted: active = hit-call score of the fitted dose curve at least 0.9, where 1 is the maximum; inactive = score below 0.9.
Key:
[1] = BSK_BT_PBMCCytotoxicity: PBMC Cytotoxicity Assessment in the BioMAP Diversity Plus: BT Assay (AID 2284225); settings: primary human B cells with PBMC;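 note: PBMC viability measured by Alamar Blue dye reduction fluorescence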
Outline: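 75,000 cells/well; cpd 1 h → SEB + TSST-1 (20 ng/mL final each) → 90 h → Alamar Blue 6 h → fluor. 546/580 nm. DMSO = neg. control/baseline.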

[2] = BSK_BT_Bcell_Proliferation: Viability Assessment in the BioMAP Diversity Plus: BT Assay for B cell Proliferation (AID 2284227); settings: primary human B cells with PBMC
Outline: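 Read-out is absorbance at 560 nm from sulforhodamine B staining of total protein, reflecting relative cell numbers in a human B cell and PBMC co-culture after 72 h of chemical exposure. Values were referenced to DMSO.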

[3] = CCTE_Mundy_HCI_Cortical_Synap_Neur_Matur_SynapseCount: CCTE's Synaptogenesis and Neurite Maturation Assay in rat cortical cells for Synapse Count, Mundy Lab (AID 2284218)
Outline: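 Rat primary cortical cells in 96-well plates received AraC at DIV 5 and were dosed with chemicals at DIV 7 with media change, through DIV 12 (288.33 h). Synapses per neuron counted by high-content imaging of MAP2/synaptophysin/Hoechst staining, versus DMSO baseline.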

[4] = CCTE_Mundy_HCI_hN2_NOG_NeuriteCount: CCTE's Neurite Outgrowth Assay in human hN2 cells for Neurite Count, Mundy Lab (AID 2284219; active = hit-call score of the fitted dose curve at least 0.9, where 1 is the maximum)
Outline: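 In this morphology assay, hNP1-derived neurons received test chemical 2 h post-plating and were fixed two days later in warm paraformaldehyde/sucrose containing Hoechst 33342. Neurites, labelled by rabbit anti-βIII-tubulin (1:800) and Alexa Fluor-488 (1:500), were counted automatically.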

[5] = CCTE_Mundy_HCI_hN2_NOG_NeuriteLength: CCTE's Neurite Outgrowth Assay in human hN2 cells for Neurite Length, Mundy Lab (AID 2284220; active = hit-call score of the fitted dose curve at least 0.9, where 1 is the maximum)
Outline: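 Read-out is neurite length from high-content imaging of βIII-tubulin/Alexa Fluor-488-labelled neurons, referenced to DMSO controls.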

[6] = CCTE_Mundy_HCI_hN2_NOG_NeuronCount: CCTE's Neurite Outgrowth Assay in human hN2 cells for Neuron Count, Mundy Lab (AID 2284221; active = hit-call score of the fitted dose curve at least 0.9, where 1 is the maximum)
Method: CCTE_Mundy_HCI_hN2_NOG is a multiplexed, cell-based-readout assay that uses immature neurons derived from hNP1 neuroprogenitor cells with measurements taken at 50.33 hours after chemical dosing in a microplate: 96-well plate.CCTE_Mundy_HCI_hN2_NOG_NeuronCount is one of four components of the CCTE_Mundy_HCI_hN2_NOG assay. It measures cell viability related to number of neurons using High Content Imaging of fluorescently labelled markers.[…] Using a type of morphology reporter, loss -of-signal activity can be used to understand developmental effects.
Exposure starts 2 hours post-plating by adding 10 ul of the working solution to 90 ul of media in the wells for a 1/10 dilution. Forty-eight hours after chemical treatment cells are fixed by direct addition of 100 ul of warm (37C) Dulbecco's phosphate buffered saline (DPBS) fixative solution containing 8% paraformaldehyde, 8% sucrose, and 0.1% of 3 mg/ml Hoechst 33342 into each well. Primary antibodies are prepared by dilution in Immunocytochemical Staining Buffer (ISB), 10X Dulbecco's PBS, 0.1% Saponin, 5% Bovine Serum Albumin, 0.5% NaN3 (Sodium Azide) and betaIII-tubulin (rabbit anti-betaIII-tubulin, 1:800) followed by Alexa Fluor-488 secondary (1:500) to label neuronal cell bodies and neurites. A Cellomics ArrayScan VTi HCS Reader is used for automated image acquisition and analysis of neurite outgrowth.

[7] = CCTE_Mundy_HCI_Cortical_Synap_Neur_Matur_NeuriteCount: CCTE's Synaptogenesis and Neurite Maturation Assay in rat cortical cells for Neurite Count, Mundy Lab (AID 2284222);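 for outcome: exposure from day 7 to day 12 in vitro with readout at day 12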
Outline: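 Primary rat cortical cells were plated, treated with AraC at DIV 5, then exposed to chemicals from DIV 7 through DIV 12. After fixation and immunostaining for MAP2 and synaptophysin, imaging quantified neurites, with DMSO as the negative control.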

[8] = CCTE_Mundy_HCI_Cortical_Synap_Neur_Matur_CellBodySpotCount: CCTE's Synaptogenesis and Neurite Maturation Assay in rat cortical cells for Cell Body Spot Count, Mundy Lab (AID 2284223)
Method: CCTE_Mundy_HCI_Cortical_Synap&Neurite_Matur is a multiplexed, cell-based-readout assay that uses rat primary cortical cells with measurements taken at 288.33 hours after chemical dosing in a microplate: 96-well plate.CCTE_Mundy_HCI_Cortical_Synap_Neur_Matur_CellBodySpotCount is one of eight components of the CCTE_Mundy_HCI_Cortical_Synap&Neurite_Matur assay. It measures synaptogenesis and neurite maturation related to number of cell body-associated synapses (synaptophysin puncta) per neuron using High Content Imaging of fluorescently labelled markers.[…] Using a type of morphology reporter, loss -of-signal activity can be used to understand developmental effects.
Cells are plated onto 96 well plates and allowed 2 hr for attachment to the substrate. At days in vitro (DIV) 5, Cytosine Arabinoside (AraC) is added to arrest glial cell growth. Chemicals are dosed and a media change is performed at DIV 7 of differentiation and is continued through DIV 12 when the experiment is terminated. Cells are fixed with […] and Hoechst Dye. Cells are stained using Millipore Mouse anti-MAP2MAB3418 (1:800) and Millipore Rabbit anti-Synaptophysinsc-1750 (1:250) primary antibodies and Alexa Fluor-488 goat anti-mouse and AlexaFluor-546 goat anti-rabbit secondary antibodies to label neuronal cell nuclei, synapses and neurites. A Cellomics ArrayScan VTi HCS Reader is used for automated image acquisition and analysis of neurite outgrowth.

[9] = CCTE_Mundy_HCI_hNP1_Pro_ResponderAvgInten: CCTE's Proliferation Assay in human neuroprogenitor cells, Mundy Lab (AID 2284224; active = hit-call score of the fitted dose curve at least 0.9, where 1 is the maximum;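 note: human neural progenitor cells hNP1 derived from WA09 embryonic stem cells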)
Outline: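 Proliferation read as average intensity of BrdU-positive cells, imaged at 26.25 h post-dosing: chemical exposure started after 40–44 h culture, BrdU during final 4 h, paraformaldehyde fixation. Positive-direction fit relative to DMSO.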

[10] = TAMU_PeakParms_SingleDonor1434_Chronotropy: Texas A&M University (TAMU) 1.5-hr Human Induced Pluripotent Stem Cell (iPSC)-derived Cardiomyocytes Calcium (Ca+2) Flux Assay for Cardiotoxicity: Chronotropy (changes in peak frequency) (AID 2284217); settings: actives raise or lower the signal
Outline: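 iPSC-CMs, donor 1434; 4 conc (0.2–100 uM), 0.5% v/v DMSO, 90 min, 37C/5% CO2; Ca2+ flux fluorescence → peak.freq.avg; peak.freq.avg = 0 dropped; bidirectional fit vs DMSO; EC05 POD.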

With `O=C(O)CCC(F)(C(F)(F)F)C(F)(F)F` the outcome [1] was “inactive” and the outcome [2] was “inactive”.

In the case of `OCc1ccco1`, the outcome [1] is reported as “inactive” and the AC50 [2] is reported as 26.7 µM (active).

In the case of `Nc1cccc2ccccc12`, the outcome [1] is reported as “inactive” and the AC50 [2] is reported as 20 µM (active).

In the case of `COP(=S)(OC)Oc1c(Cl)cc(C)cc1Cl`, the AC50 [1] is reported as 14.5 µM (active) and the outcome [2] is reported as “inactive”.

With `COP(=O)(OC)O/C(=C\Cl)c1cc(Cl)c(Cl)cc1Cl` the outcome [3] was “inactive”, the AC50 [4] was 6.28 µM (active) and the AC50 [5] was 5.52 µM (active). For the same compound, the AC50 [6] was 7.22 µM (active), the outcome [7] was “inactive” and the outcome [8] was “inactive”. The AC50 [9] was 67 µM (active).

In the case of `CCCCC(CC)CO[N+](=O)[O-]` (centres undefined), the outcome [1] is reported as “inactive” and the outcome [2] is reported as “inactive”.

In the case of `CCNc1nc(NC(C)(C)C)nc(SC)n1`, the outcome [1] is reported as “inactive” and the outcome [2] is reported as “inactive”.

With `ClC(Cl)=C(Cl)C(Cl)=C(Cl)Cl` the outcome [10] was “inactive”, the AC50 [1] was 11.1 µM (active) and the AC50 [2] was 14.2 µM (active).

With `O=C1C2(Cl)C3(Cl)C4(Cl)C(Cl)(Cl)C5(Cl)C3(Cl)C1(Cl)C5(Cl)C24Cl` (centres undefined) the AC50 [3] was 19.3 µM (active), the AC50 [7] was 24.1 µM (active) and the AC50 [8] was 9.8 µM (active). The AC50 [9] was 21.7 µM (active).

In the case of `O=S(=O)(c1ccc(Cl)cc1)c1ccc(Cl)cc1`, the outcome [1] is reported as “inactive” and the outcome [2] is reported as “inactive”.

For `Oc1cccc2cccnc12`, the outcome [10] was “inactive”.

With `CCOC(=O)/C=C(C)/C=C/C[C@@H](C)CCCC(C)C` the AC50 [1] was 23.7 µM (active) and the AC50 [2] was 27 µM (active).

For `C=C(C)C(=O)[O][Sn]([CH2]CCC)([CH2]CCC)[CH2]CCC`, the AC50 [3] was 0.0672 µM (active), the AC50 [7] was 0.223 µM (active) and the AC50 [8] was 0.142 µM (active). For the same compound, the AC50 [9] was 0.249 µM (active).

In the case of `Nc1ccc(-c2ccc(N)c(Cl)c2)cc1Cl`, the outcome [1] is reported as “inactive” and the AC50 [2] is reported as 20 µM (active).

In the case of `CCSC(C)CC1CC(=O)C(C(CC)=NOC/C=C/Cl)=C(O)C1` (centres undefined), the outcome [1] is reported as “inactive” and the outcome [2] is reported as “inactive”.

Source: PubChem BioAssay (EPA / NIEHS)
